Source: PubChem
In the library only some 2% were active in any assay of this set; here they are far more common.
Calb FLC: C. albicans growth modulation with fluconazole | C. albicans CaCi-2 (fluconazole-resistant clinical isolate) + fluconazole, Alamar Blue growth, 48 h | 0.57% of 300,000 active | growth inhibition, % (test concentration not listed) | AID 1979;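 active = growth inhibition above about 58% in most replicates, limit read from the data, passing the limit was not always enough; inconclusive = exactly half the replicates above a set limit; inactive = most replicates below a set limit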;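 note: all wells also contain fluconazole at 8 µg/ml as a sub-toxic cotreatment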
Platelet DG rel: modulates dense granule release in human platelets | inhibition, %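 (compounds screened at 7.5 µM in platelet-rich plasma)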 | 0.22% of 300,000 active | human platelet-rich plasma, SFLLRN dense granule ATP release, luminescence;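 active = mean replicate score, as percent of positive control, at or above 50; inconclusive = mean below 50 but at least one replicate at or above 50; inactive = mean and every replicate below 50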
SKKanGAS inh: inhibitors of SKKanGAS S. pyogenes growth in kanamycin (SK-promoter or general growth effect); AID 1662; BacTiter-Glo, 6 h; 1.3% of 300,000 active; inhibition, % at 7.5 µM;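 active = mean replicate score, as percent of positive control median, at least 50; inconclusive = mean below 50 but one replicate at or above 50; inactive = mean and every replicate below 50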;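 note: strain carries kanamycin resistance gene driven by streptokinase promoter and grows in 40 µg/ml kanamycin; loss of luminescence reflects streptokinase promoter inhibition or plain growth inhibition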
Yeast superoxide: lowers age-related superoxide in aged yeast cells; S. cerevisiae aged cells, superoxide DHE fluorescence; active compounds read low; superoxide response (% of plate mean), % at 10 µM; 0.18% of 330,000 active; AID 2690;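 active = superoxide response under a set limit, about three screen SD below normal, cut at about 65% in these data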;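 note: yeast aged for seven days with compound at 30 °C before DHE staining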
PolyA inhibitor: blocks polyadenylation in yeast reporter cells; S. cerevisiae SKY197-pL101 polyadenylation reporter, beta-gal luminescence; efflux-impaired pdr1/pdr3 knockout yeast; score 100 = 6 SD above DMSO; activity score, % at 12 µM; 0.02% of 300,000 active; AID 1875;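 active = lowest replicate activity score at least 50, where 100 means six control SD above control mean; inconclusive = lowest score under 50 but half or more replicates reach 50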;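 note: yeast exposed to compound for 9 h at 30 °C; higher score means more reporter readthrough which indicates perturbed polyadenylation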
Numbers stand for hits; - = inactive; ? = inconclusive; . = no result given.

SMILES	Calb FLC	Platelet DG rel	SKKanGAS inh	Yeast superoxide	PolyA inhibitor
N=C1SCC(=O)N1c1ncc(Cc2cccc(Cl)c2)s1	-	-	84	.	-
CC(C)n1c(N2CCN(C(=O)Nc3ccc(Cl)cc3)CC2)nc2ccccc21	73	-	-	-	-
O=C1NC2(CCC3(CC2)OCCO3)NN1c1ccc(Cl)cc1	106	-	-	-	-
CCN(CC)c1ccc(/C=N/NC(=O)c2nnn(-c3nonc3N)c2C(C)C)c(O)c1	?	-	58.6	-	-
Cc1ccc(-n2c(SCC(=O)Nc3ccc4c5c(cccc35)CC4)nc(O)c(C)c2=O)cc1	-	-	-	-	-
COc1ccc(NC(=O)COC(=O)c2c3c(nc4ccccc24)CCCC3)cc1Cl	-	.	61.1	-	-
COc1ccccc1NC(=O)Nc1nc(CC(=O)Nc2cccc(F)c2)cs1	-	-	-	-	-
O=C(CN1C(=O)S/C(=C\C=C\c2ccccc2)C1=O)Nc1ccccc1C(=O)O	-	-	70	-	-
COc1ccc(/C=N/Nc2nc(Nc3ccccc3)nc(N3CCCC3)n2)cc1	-	-	56	-	-
CCOC(=O)c1cnc(-n2nc(C)cc2C)nc1Nc1ccc(N(C)C)cc1	-	-	97	-	-
O=C(NNc1ccc([N+](=O)[O-])cc1)c1ccccc1Cl	92	-	-	-	-
O=C1CCCc2[nH]c3cccc(/C(=C/c4ccccc4)c4ccccc4)c3c21	-	-	-	-	-
COc1ccc(-n2c(SCC(=O)Nc3ccccc3)nc(O)cc2=O)cc1	-	-	49.6	-	-
COc1ccc(Cl)cc1C(=O)NNC(=S)NC(=O)c1cc(-c2ccc(Cl)cc2)nc2ccccc12	-	-	71	-	-
N#CCCN(C(=O)COC(=O)CCc1nc2ccccc2c(=O)[nH]1)c1ccccc1F	.	.	.	-	.
O=[N+]([O-])c1ccc(/C=[N+](\[O-])CCO)o1	-	-	83.8	-	-
CCc1ccc(/C(C)=N/NC(=O)c2ccccn2)cc1	-	-	-	-	-
N#CC1=C(N)Oc2cc3ccccc3cc2C1c1cccnc1 (stereo unspecified)	-	-	-	-	-
CCCCOc1cccc(-c2cc(C(=O)NNC(=S)NCC)c3ccccc3n2)c1	-	-	-	-	-
c1ccc2nc(-c3ccc(N4CCOCC4)cc3)ccc2c1	-	57	-	-	-
Cc1csc(NC(=O)c2nc(-c3ccccc3)n(-c3ccccc3)n2)n1	?	-	-	-	-
O=C(NC(Cc1ccccc1)C(=O)O)/C(=C\c1ccc(Cl)cc1)NC(=O)c1ccco1 (stereo unspecified)	-	-	-	-	-
COc1ccc(C(=O)/C=C/NCc2ccc(F)cc2)cc1OC	-	-	-	-	-
O=S1(=O)N=C(Nc2ccc(N3CCOCC3)cc2)c2ccccc21	86.2	-	.	-	.
O=C(N/N=C/c1cc([N+](=O)[O-])ccc1O)C1C2CCCCC21 (stereo unspecified)	100.9	-	-	-	-
SMILES	Calb FLC	Platelet DG rel	SKKanGAS inh	Yeast superoxide	PolyA inhibitor
Oc1ccccc1/C=N/NC(=S)NCCc1ccccc1	-	-	96	-	-
CCN(CC)Cc1ccc(NC(=O)c2sc3cc(Cl)ccc3c2Cl)cc1	103	-	-	-	-
CC1CCN(S(=O)(=O)c2ccc(C(=O)Nc3nnc(C4=COCCO4)o3)cc2)CC1	-	-	?	-	-
CCOc1ccc(NC(=O)c2ccc(NC(=O)c3cn4c5c(c(N6CCN(C)CC6)c(F)cc5c3=O)OCC4C)cc2)cc1 (stereo unspecified)	-	-	-	-	-
O=C1NC2(CCCCC2)NN1c1ccccc1	-	-	-	-	-
Clc1ccccc1-c1nnc2n1CCCCC2	-	-	-	-	-
O=C1c2ccccc2C(=O)N1OS(=O)(=O)c1ccc(F)cc1	-	60	-	-	-
O=C(CCS(=O)(=O)c1ccccc1)Nc1nnc(C(F)(F)F)s1	97.0	-	-	-	-
Cc1ccc(-c2csc3nc[nH]c(=S)c23)cc1C	-	-	93.0	-	-
COc1ccc(/C=N/Nc2snc(SC)c2C#N)cc1OC	-	52	-	-	-
Cc1ccc(CN(c2ccc(C(=O)N3CCCC3)cc2)S(C)(=O)=O)cc1	-	-	67	-	?
O=C(NNC(=O)C1CC=CCC1)c1ccccc1O (stereo unspecified)	-	-	-	-	-
CN(C)/C=C(\C=N\OCc1ccc(Cl)cc1Cl)C(=O)Nc1ccc(Cl)c(Cl)c1	-	-	113	-	-
CCOC(=O)C1=C(C)NC(=O)NC1c1ccc([N+](=O)[O-])o1 (stereo unspecified)	-	-	-	-	-
Cc1ccc(NC(=O)C(C)SCC(=O)Nc2ccc(F)cc2)cc1S(=O)(=O)N1CCOCC1 (stereo unspecified)	-	-	-	-	-
Cc1nc2sccn2c(=O)c1S(=O)(=O)NC(C)c1ccccc1 (stereo unspecified)	-	63	-	-	-
CC1(C)CN(c2ccccc2)N(C(=O)c2ccc(F)cc2)C1=O	-	-	-	-	-
Cc1ccc(N=Cc2cc(Cc3ccccc3Cl)cc([N+](=O)[O-])c2O)c(O)c1	109	-	?	-	-
CCOc1ccc(N2C(N)=NC(N)=NC2(C)C)cc1	-	-	95	-	-
Cn1c(CC(=O)Nc2ccc(Cl)c(Cl)c2)n[nH]c1=S	-	-	-	-	-
CCc1ccccc1-n1c(SCC(=O)NC)nnc1-c1ccco1	-	.	-	-	-
CC1(C)S[C@@H]2[C@H](NC(=O)COc3ccccc3)C(=O)N2C1C(=O)OCC1CCCCC1 (stereo partly specified)	-	-	64	-	-
O=C(Oc1cccc2cccnc12)c1ccco1	-	-	-	-	-
CC1=NN(c2nc3ccccc3[nH]2)C(=O)C1Cc1ccccc1 (stereo unspecified)	-	-	88.9	-	-
CC(=O)c1ccc(OCc2cc(C(=O)NC3CCCCC3)no2)cc1	-	-	-	-	-
SMILES	Calb FLC	Platelet DG rel	SKKanGAS inh	Yeast superoxide	PolyA inhibitor
Cc1ccc(CN(C)C(=O)c2ccc3c(c2)NC(=O)CS3)o1	-	-	-	-	-
Cc1ccc(-c2csc(NC(=O)c3cccc(C)c3)c2C(=O)O)cc1	-	-	-	-	?
CCn1nc(C)cc1-c1nnc(Sc2ncc([N+](=O)[O-])s2)n1C	-	-	51	-	-
S=c1[nH]c2cc(Cl)c3cccnc3c2o1	78.7	-	-	-	-
CC(C)c1ccc(OCC(=O)NC2CC(C)(C)NC(C)(C)C2)c(Br)c1	-	-	-	-	-
O=C(CCC(=O)Nc1cc(C(F)(F)F)ccc1Cl)N/N=C\c1cc([N+](=O)[O-])ccc1O	-	-	102.6	-	-
COCCNC(=O)/C(C#N)=C/c1ccc(O)cc1	-	86	-	-	-
COc1ccc(-n2c(-c3ccc(Cl)cc3)c[n+]3c2CCc2ccccc2-3)cc1	107.7	-	-	-	-
Cc1cccc(N=Nc2ccc(O)c3ncccc23)c1	-	-	92	-	-
COc1cccc(/C=N/Nc2snc(SC)c2C#N)c1	.	.	.	-	.
S=C(NCCC(c1ccccc1)c1ccccc1)Nc1ccc(Cl)cc1	-	-	117.1	-	-
Clc1ccc(CONc2ncnc3nonc23)c(Cl)c1	76	-	.	-	.
CC1(C)CCCN(C(=O)N2c3ccccc3Sc3ccccc32)C1	-	-	79.7	-	-
